In the library only some 1.6% were active in any assay of this set; here they are far more common.
NSD2 inh: blocks human histone methyltransferase NSD2; NSD2 peptide methylation, AlphaScreen, 120 min; AID 743445; O96028; 310,000 tested, 0.54% active; inhibition, % at 12.5 µM; in the data active means inhibition above about 50%
SUMO HTRF inh: blocks human SUMOylation mediated by UBC9. HTRF SUMOylation assay, SAE1/SAE2 + UBC9, in vitro. inhibition, % at 35 µM. 290,000 tested, 0.36% active; in the data active means inhibition above about 50%, passing the limit was not always enough
Target sequence (P63279 whole entry, looked up): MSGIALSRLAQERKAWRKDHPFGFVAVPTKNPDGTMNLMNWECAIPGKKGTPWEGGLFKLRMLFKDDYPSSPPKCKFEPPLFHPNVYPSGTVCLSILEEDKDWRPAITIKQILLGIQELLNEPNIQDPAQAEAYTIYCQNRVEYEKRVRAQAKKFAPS
CASP6 VEID inh: inhibitors of human caspase-6; 350,000 tested, 0.53% active; purified caspase-6, Z-VEID-R110 cleavage fluorescence; P55212; AID 686996; inhibition, % at 12.5 µM;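 active means mean inhibition across replicates at least about 35%, with every replicate also reaching that limit, limit read from the data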
Target sequence (P55212 24-179 limits assumed): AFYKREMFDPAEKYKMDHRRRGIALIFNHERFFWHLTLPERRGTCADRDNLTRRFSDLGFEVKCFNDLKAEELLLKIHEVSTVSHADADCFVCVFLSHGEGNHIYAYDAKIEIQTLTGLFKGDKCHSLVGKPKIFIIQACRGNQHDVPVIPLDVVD
Target sequence (P55212 194-293 limits assumed): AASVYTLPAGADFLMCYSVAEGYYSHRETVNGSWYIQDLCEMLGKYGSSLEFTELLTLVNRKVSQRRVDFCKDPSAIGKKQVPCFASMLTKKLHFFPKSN
SIRT5 block: blocks human SIRT5 desuccinylation of peptide | inhibition, % at 15 µM | Purified SirT5, succinyl-peptide AMC, trypsin-coupled fluorescence | Q9NXA8 | 330,000 tested, 1.1% active; in the data active means inhibition above about 15%
Large screens that a line does not name were inactive.

CCC(=O)N1CC2(C1)[C@@H](c1ccc(-c3cccc(C)c3)cc1)[C@H](CO)N2S(C)(=O)=O	none (no result: NSD2 inh, SUMO HTRF inh)
COc1ccc(S(=O)(=O)N(C)C[C@H]2Oc3cc(C#CC4CCCC4)ccc3S(=O)(=O)N([C@@H](C)CO)C[C@@H]2C)cc1	SIRT5 block 25 (no result: NSD2 inh, SUMO HTRF inh)
NS(=O)(=O)c1ccc(CCNC(=O)c2ccncc2)cc1	none
CCCN1CCC(NC(=O)Nc2ccc([N+](=O)[O-])cc2)CC1	SIRT5 block 17
CCNC(=O)[C@@H]1[C@@H](CO)[C@@H]2Cn3c(ccc(-c4ccccc4)c3=O)[C@@H]2N1Cc1ccc2c(c1)OCO2	none (no result: NSD2 inh, SUMO HTRF inh)
COC(=O)C[C@H]1CC[C@@H](NC(=O)Nc2ccc3c(c2)OCO3)[C@@H](CO)O1	none (no result: NSD2 inh, SUMO HTRF inh, SIRT5 block)
O=C(/C=C/c1ccc(O)c(O)c1)c1ccccc1O	NSD2 inh 62
C[C@@H]1CN([C@H](C)CO)C(=O)c2c(c3ccccc3n2C)-c2ccccc2CO[C@@H]1CN(C)Cc1cccc(F)c1	none (no result: NSD2 inh, SUMO HTRF inh)
O=C(Cc1ccccn1)N[C@@H]1CC[C@H](CCNC(=O)c2cc(Cl)cc(Cl)c2)O[C@H]1CO	none (no result: NSD2 inh, SUMO HTRF inh)
O=C(N[C@H]1C=C[C@H](CC(=O)N2CCc3ccccc3C2)O[C@@H]1CO)C1CC1	none (no result: NSD2 inh, SUMO HTRF inh)
O=C(c1ccncc1)N1C[C@H]2[C@@H](c3ccccc31)[C@H](CO)N2C(=O)c1ccccc1F	none (no result: NSD2 inh, SUMO HTRF inh)
O=C(O)c1ccc2c(c1)ncn2C1CCCC1	SIRT5 block 21
C[C@@H]1CN([C@H](C)CO)S(=O)(=O)c2ccc(C#Cc3ccc(F)cc3)cc2O[C@@H]1CN(C)C(=O)NC1CCCC1	none (no result: NSD2 inh, SUMO HTRF inh)
Cc1ccccc1-c1ccc([C@@H]2[C@H](CO)N3CCCCN(C(=O)Nc4ccccc4)C[C@@H]23)cc1	none (no result: NSD2 inh, SUMO HTRF inh)
O=C(O)C[C@@H]1CC[C@@H](NC(=O)c2ccccc2F)[C@@H](CO)O1	none (no result: NSD2 inh, SUMO HTRF inh)
CCCNC(=O)N1CC2(CN(CC3CCOCC3)C2)c2c([nH]c3cc(OC)ccc23)[C@H]1CO	none (no result: NSD2 inh, SUMO HTRF inh)
C[C@H]1CCCCO[C@@H](CN(C)S(=O)(=O)c2ccc(Cl)cc2)[C@@H](C)CN([C@@H](C)CO)C(=O)c2cc(NS(C)(=O)=O)ccc2O1	none (no result: NSD2 inh, SUMO HTRF inh)
O=C(CC1Nc2cccc3cccc(c23)NC1=O)Nc1ccc(F)cc1 (stereo unspecified)	SUMO HTRF inh 68
N#Cc1c(N(CCO)CCO)nc(N)c2c(N)nc3c(c12)CC(=O)N3CC1CCCO1 (stereo unspecified)	SUMO HTRF inh 101 (no result: NSD2 inh, SIRT5 block)
C[C@H](O)C#Cc1ccc([C@H]2[C@H]3CN(CC4CC4)CCCCN3[C@H]2CO)cc1	SIRT5 block 16 (no result: NSD2 inh, SUMO HTRF inh)
C[C@@H]1CN([C@H](C)CO)C(=O)Cc2cc(NS(=O)(=O)c3ccc(F)cc3)ccc2O[C@@H]1CN(C)Cc1ccc(C(F)(F)F)cc1	SIRT5 block 23 (no result: NSD2 inh, SUMO HTRF inh)
Cc1ccc(C(=O)N2CCCC2)cc1S(=O)(=O)Nc1cccc(C)c1C	SIRT5 block 26
COC(=O)C[C@@H]1CC[C@H](NC(=O)c2ccc3c(c2)OCO3)[C@@H](CO)O1	CASP6 VEID inh 43 (no result: NSD2 inh, SUMO HTRF inh)
C[C@@H]1CN([C@@H](C)CO)C(=O)c2cc(NS(=O)(=O)c3cccs3)ccc2O[C@@H](C)CCCCO[C@H]1CN(C)C(=O)Cc1ccccc1	none (no result: NSD2 inh, SUMO HTRF inh)
CC(C)CC(=O)Nc1ccc(-c2nc3ccccc3c(=O)[nH]2)cc1	SIRT5 block 16
C[C@@H]1CN([C@H](C)CO)C(=O)Cc2cc(NS(C)(=O)=O)ccc2O[C@H]1CN(C)Cc1ccc(C(F)(F)F)cc1	none (no result: NSD2 inh, SUMO HTRF inh)
CC=Cc1ccc2n(c1=O)C[C@@H]1[C@@H](CO)[C@H](C(=O)NCC3CC3)N(Cc3nccs3)[C@H]21 (mixture of isomers)	none (no result: NSD2 inh, SUMO HTRF inh)
COc1ccc(S(=O)(=O)Nc2ccc3c(c2)CC(=O)N([C@@H](C)CO)C[C@H](C)[C@@H](CN(C)Cc2ccc(C(F)(F)F)cc2)O3)cc1	SIRT5 block 16 (no result: NSD2 inh, SUMO HTRF inh)
O=C1Nc2ccccc2C(=O)N2[C@H](c3cccc(Br)c3)[C@@H]3C(=O)N(Cc4ccccc4)C(=O)[C@@H]3[C@H]12	none (no result: NSD2 inh, SIRT5 block)
CC(OC(=O)/C=C/c1ccccc1)C(=O)Nc1ccc2c(c1)OCCO2 (stereo unspecified)	SIRT5 block 20 (no result: SUMO HTRF inh)
CCCCN1C(=O)Cc2c1nc(N)c1c(N)nc(N(CCC)CCC)c(C#N)c21	SUMO HTRF inh 94 (no result: CASP6 VEID inh, SIRT5 block)
Cc1ccccc1-c1ccc([C@@H]2[C@H](CO)N3CCCCN(C(=O)Nc4ccc(F)cc4)C[C@@H]23)cc1	SIRT5 block 17 (no result: NSD2 inh, SUMO HTRF inh)
CCN(CC)C(=O)[C@H]1C[C@H](CC(=O)NCc2cccc(C(F)(F)F)c2)C(=O)N2CCc3c([nH]c4cc(CCC(=O)N(C)C)ccc34)[C@]12C	none (no result: NSD2 inh, SUMO HTRF inh)
COc1cc(/C=N/NC(=S)Nc2cccc(C(=O)O)c2)cc(OC)c1OC	SIRT5 block 23
CNC(=O)C[C@@H]1CC[C@H]2[C@@H](COC[C@H](O)CN2C(=O)c2ccccn2)O1	none (no result: NSD2 inh, SUMO HTRF inh)
O=C(COC(=O)Cc1cccc(C(F)(F)F)c1)NCc1ccco1	CASP6 VEID inh 58 (no result: SUMO HTRF inh)
CO[C@H]1CN(C)C(=O)c2cc(NC(=O)CC(F)(F)F)ccc2OC[C@@H](C)N(C(=O)C2CCCCC2)C[C@@H]1C	SIRT5 block 28 (no result: NSD2 inh, SUMO HTRF inh)
Cc1cc(Br)ccc1NC(=O)C1CSC2(C)CCC(=O)N12 (stereo unspecified)	none (no result: SUMO HTRF inh)
O=C(NCCc1ccccc1)c1ccc2nc(-c3ccco3)c(-c3ccco3)nc2c1	none (no result: NSD2 inh, CASP6 VEID inh, SIRT5 block)
COc1ccc2c(n1)Sc1nc3ccccc3nc1N2	SUMO HTRF inh 75
O=C(C1CCCC1)N1CC(=O)N2[C@H](C1)[C@H](c1ccc(-c3cccnc3)cc1)[C@@H]2CO	none (no result: NSD2 inh, SUMO HTRF inh)
Cc1ccc2c(c1)CO[C@@]21O[C@H](CCO)C[C@H](O)[C@H]1O	SIRT5 block 23 (no result: NSD2 inh, SUMO HTRF inh)
COc1ccccc1NC(=O)N[C@H]1CC[C@@H](CCNC(=O)c2ccc3c(c2)OCO3)O[C@@H]1CO	none (no result: NSD2 inh, SUMO HTRF inh)
C[C@@H]1CN([C@H](C)CO)C(=O)Cc2cc(N(C)C)ccc2O[C@H]1CN(C)Cc1ccc(C(=O)O)cc1	none (no result: NSD2 inh, SUMO HTRF inh, SIRT5 block)
CCCCN1C(=O)C(O)=C(C(C)=O)C1c1ccccc1[N+](=O)[O-] (stereo unspecified)	SIRT5 block 24
Cc1nc2ccc(NS(=O)(=O)c3ccc(F)cc3F)cc2s1	none (no result: SUMO HTRF inh)
O=C(NNc1ccccc1[N+](=O)[O-])Nc1ccc(Cl)c(Cl)c1	SIRT5 block 16
COCc1nc2ccccc2n1Cc1ccccc1C	SIRT5 block 38
CC1(C)OC(=O)C(=Cc2ccc(-c3ccc(S(N)(=O)=O)cc3)o2)C(=O)O1	CASP6 VEID inh 53
O=C(N[C@H]1CC[C@@H](CCNS(=O)(=O)c2ccccc2)O[C@@H]1CO)c1cccc(F)c1	none (no result: NSD2 inh, SUMO HTRF inh)
O=C(Nc1ccccc1)[C@@H]1[C@@H](CO)[C@@H]2Cn3c(cccc3=O)[C@H]1N2C(=O)c1ccccc1	none (no result: NSD2 inh, SUMO HTRF inh)
O=C(O)CCCC(=O)OCCCc1cc2ccccc2c(=O)o1	CASP6 VEID inh 37 (no result: NSD2 inh, SUMO HTRF inh, SIRT5 block)
C[C@@H]1CCCCO[C@H](CN(C)C(=O)Cc2ccccc2)[C@@H](C)CN([C@@H](C)CO)C(=O)c2cc(NC(=O)Cc3ccccc3)ccc2O1	none (no result: NSD2 inh, SUMO HTRF inh)
CCNC(=O)C1CC(=O)N(c2ccc(OCC)cc2)C1 (stereo unspecified)	none (no result: CASP6 VEID inh, SIRT5 block)

Source: PubChem
